# aSyn yeast inh – rescues yeast growth from alpha-synuclein toxicity | Yeast expressing alpha-synuclein, growth rescue, BacTiter-Glo, 24 h | Potency, µM (series often up to 46.1 µM), inactives show at the highest dose growth rescue (activation), hits mostly activators | actives 0.14% (n = 370,000) | AID 652106; further: % of control where 0% means no effect; nearly all actives have a fitted effect of over 65% in size
#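 Readout is rescue of growth in alpha-synuclein-expressing yeast, so inhibitors of toxicity appear as activators. Growth after 24 hr at 30 deg C in galactose medium is quantified by luminescence.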
# TDP-43 yeast inh – rescues yeast growth from TDP-43 toxicity. TDP-43 expressing yeast growth rescue, BacTiter-Glo, 24 h. Potency, µM (highest dose often 46.1 µM), for the others: top-dose growth rescue (activation), usual class: activators. actives 1.8% (n = 410,000). AID 652104; further: % of control where 0% means no effect; nearly all actives have a fitted effect of over 50% in size
#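 In this qHTS, compounds that restore growth of yeast expressing TDP-43 appear as activators. Cells (OD600=0.02, galactose medium, raffinose-pregrown) are incubated with compound 24 hr at 30 deg C and growth is quantified by BacTiter-Glo.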
# FUS yeast rescue – rescues growth of FUS-expressing yeast; S. cerevisiae FUS-expressing, growth rescue, OD600, 24 h; AID 1347120; Potency, µM (series often up to 76.6 µM), usual class: activators; actives 0.24% (n = 390,000);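 further: plate controls were DMSO vehicle for no effect and reference control for full effect; nearly all actives have a fitted effect of over 55% in size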
#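 Restored growth of FUS-toxic S. cerevisiae, read as 600 nm absorbance after 24 h at 30C in galactose medium (starting OD 0.005). Controls CP55940 and DMSO.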
# Abeta yeast res – restores growth of yeast expressing A-beta42 peptide; yeast expressing A-beta42, growth rescue, OD600, 48 h; response scale: 0% DMSO, 100% iron-clioquinol control; Potency, µM (top dose mostly 46.1 µM), most hits filed as activators; actives 0.063% (n = 410,000); further: nearly all actives have a fitted effect of over 55% in size
#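 Yeast growth medium received pinned compounds, then yeast cells expressing toxic A-beta were added; plates incubated at 30 C for 48 hr. Growth read as absorbance at 600 nm, normalized to DMSO and equimolar FeCl3 plus clioquinol controls.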
# * hit, by the source's call; i = inactive; ? = inconclusive; · = not tested or not shown. Rows were chosen to be rich in hits. Some 2.1% of all compounds tested hit in one or more screens of this group. The call rests on the fitted dose curve; in most records, active means well fitted curve in the direction sought with a large enough effect; inconclusive means small, poorly fitted or top-dose-only effect, or another doubt; inactive means no such curve, though single readings can be large; an effect the other way counts as inactive or inconclusive. Potency means the concentration at half of the fitted maximal effect.
SMILES,aSyn yeast inh,TDP-43 yeast inh,FUS yeast rescue,Abeta yeast res
COc1ccc(NC(=S)N2Cc3ccccc3-n3nncc3C2)c(OC)c1,0%,?,i,i
CCOC(=O)c1c(-n2c(C)cc(C=C3C(=O)NC(=S)NC3=O)c2C)sc2c1CCCC2,-31%,18µM*,i,i
CNC(=O)Oc1ccc2ncccc2c1,-13%,15%,i,i
COC(=O)C1=C(c2ccc(OC(F)(F)F)cc2)C[C@@H]2CC[C@H]1N2C(=O)NC1CCCCC1,-10%,18µM*,i,i
CC(C(=O)O)c1ccc(-c2ccccc2)c(F)c1 (stereo unspecified),-12%,16µM*,i,i
COc1ccc(C=C2C(=O)NC(=S)NC2=O)cc1OC,-11%,-14%,i,i
COc1cccc(N2C(=O)/C(=C/c3ccc(C)o3)C(=O)NC2=S)c1,11%,?,?,i
Cc1cccc(NC(=O)COC(=O)c2cc(C)n(C3CC3)c2C)c1,17%,35µM*,i,i
Cc1cccc(Cn2cc(C=O)c3ccccc32)c1,7%,14µM*,i,i
C/C1=C\[C@@H](C)C/C=C/[C@H]2[C@@H]3O[C@]3(C)[C@@H](C)[C@H]3[C@H](Cc4c[nH]c5ccccc45)NC(=O)[C@]32C(=O)/C=C/C(=O)[C@@H]1O,22%,11µM*,?,i
Nc1ccc(Br)cc1,0%,-14%,i,i
O=C(NC1CCCCC1)N1Cc2cc(-c3ccccc3)ccc2-n2nncc2C1,10%,20µM*,i,i
COc1ccc(-c2ccc3c(c2)CN(C(=S)NCCc2ccccc2)Cc2cnnn2-3)cc1,4µM*,?,i,i
CCNc1ccc(P(=S)(N(C)C)N(C)C)cc1,13%,-9%,i,i
CCCCn1c(O)c(C(C)=NCc2ccco2)c(=O)[nH]c1=O,-12%,-1%,i,i
O=C(Nc1ccc2nc(SCC(=O)N3CCCc4ccccc43)sc2c1)c1ccccc1F,·,?,i,i
S=C(NCCc1ccccc1)N1Cc2ccc(Br)cc2-n2nncc2C1,?,25µM*,i,?
CCOC(=O)[C@]12Cc3c(cc(OC)c(OC)c3OC)[C@H]1N(C)C(=O)c1cc(OC)ccc12,0%,18µM*,i,i
O=C1NC(=O)C(=Cc2ccccc2OCCOc2ccc([N+](=O)[O-])cc2)C(=O)N1,-18%,-73%,i,i
Cc1ccccc1C(=O)NNC(=S)NC(=O)COc1ccccc1,3.2µM*,3%,i,i
C#CCCC[C@@H]1OC(=O)CNC(=O)C([C@@H](C)CC)NC(=O)[C@@H]2CCCN2C(=O)C([C@@H](C)CC)OC(=O)[C@H](Cc2ccccc2)N(C)C(=O)[C@H](C(C)C)NC(=O)C1(C)C (stereo partly specified),3%,-7%,7.9µM*,i
COc1ccc(S(=O)(=O)N2Cc3ccccc3-n3nncc3C2)cc1,3%,18%,i,i
CCCCn1c(NC(=O)c2ccco2)c(C(=O)OCC)c2nc3ccccc3nc21,8%,-5%,i,i
O=S(=O)(c1ccc(Cl)cc1)N1Cc2cc(Br)ccc2-n2nncc2C1,4%,20µM*,i,i
COc1cccc(CNC(=O)c2cc3c(-c4ccccc4F)nn(C)c3s2)c1,·,?,?,i
COC(=O)[C@@H]1N=C(c2ccc(OC)cc2)O[C@]12C(=O)N(Cc1ccc(OC)cc1)c1ccccc12,2%,-18%,14µM*,i
COc1ccc(C(=O)Nc2ccc(Cl)cc2C(=O)c2ccccc2)c(OC)c1,·,14%,?,i
Nc1ccc2c(c1)Cc1cc([N+](=O)[O-])ccc1-2,?,8.9µM*,i,i
O=C1NC(=O)C(=Cc2ccc(Oc3ccc([N+](=O)[O-])cc3)cc2)C(=O)N1,-1%,16µM*,i,i
O=c1c2ccccc2ncn1-c1ccc([N+](=O)[O-])c(C(F)(F)F)c1,-1%,9%,i,i

# Screening results deposited in PubChem BioAssay by National Center for Advancing Translational Sciences (NCATS).
